Experimental data taken from PubChem BioAssay (NCI).
Compounds without any hit were thinned out: in the full panel of roughly 83,000, 20% have a hit.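 How to read the values: 0–100, growth inhibition (40 = 60% inhibited); 0, no net growth; -100 to 0, cell death (-40 = 40% of starting cells died; -100 = all dead).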 Activity calls are given as the source filed them. The calls were made as follows: active = growth percent below 10; inactive = the rest.

Legend:
Experiment in all cases: NCI-60 one-dose screen, 48 h (100 = growth as untreated, 0 = no growth, -100 = all killed)
Conditions in all cases: 10 µM unless noted
NCI-H23 lung = system: NCI-H23 lung
NCI-H226 lung = system: NCI-H226 lung
NCI-H322M lung = system: NCI-H322M lung
HOP-62 NSCLC = system: HOP-62 NSCLC
NCI-H460 lung = system: NCI-H460 lung
HOP-92 NSCLC = system: HOP-92 NSCLC
NCI-H522 lung = system: NCI-H522 lung
A549/ATCC NSCLC = system: A549/ATCC NSCLC
786-0 renal = system: 786-0 renal
DU-145 prostate = system: DU-145 prostate
K-562 leukemia = system: K-562 leukemia
MALME-3M melanoma = system: MALME-3M melanoma
MDA-MB-231 breast = system: MDA-MB-231 breast
RXF 393 renal = system: RXF 393 renal
SF-268 CNS = system: SF-268 CNS
SF-295 CNS = system: SF-295 CNS
SF-539 CNS = system: SF-539 CNS
UACC-257 melanoma = system: UACC-257 melanoma
M14 melanoma = system: M14 melanoma
COLO 205 colon = system: COLO 205 colon

Measured: growth

COCCCOc1cc(C[C@@H](C[C@H](N)[C@@H](O)C[C@H](C(=O)NCC(C)(C)C(N)=O)C(C)C)C(C)C)ccc1OC
inactive: NCI-H23 lung 99.4% | NCI-H226 lung 102% | NCI-H322M lung 114% | HOP-62 NSCLC 114% | NCI-H460 lung 112% | HOP-92 NSCLC 84.5% | NCI-H522 lung 101% | A549/ATCC NSCLC 103% | 786-0 renal 103% | DU-145 prostate 124% | K-562 leukemia 103% | MALME-3M melanoma 109% | MDA-MB-231 breast 102% | RXF 393 renal 104% | SF-268 CNS 117% | SF-295 CNS 93% | SF-539 CNS 103% | UACC-257 melanoma 104% | M14 melanoma 109%

CN1CCN(C(=O)c2cc(-c3ccc4ncnc(N5CCc6cc(F)c(Cl)cc65)c4c3)cnc2N)CC1
inactive: NCI-H226 lung 14.5% | HOP-62 NSCLC 12% | K-562 leukemia 11.1% | MDA-MB-231 breast 10.5%
active: NCI-H23 lung 8.25% | NCI-H322M lung -8.41% | NCI-H460 lung 8.83% | HOP-92 NSCLC -27.2% | NCI-H522 lung 2.49% | A549/ATCC NSCLC 3.84% | 786-0 renal 2.28% | COLO 205 colon 3.92% | DU-145 prostate 8.87% | MALME-3M melanoma -38.6% | RXF 393 renal -48.9% | SF-268 CNS 0.525% | SF-295 CNS 0.0297% | SF-539 CNS -24.3% | UACC-257 melanoma 6% | M14 melanoma 1.59%

CNCc1cccc2c1OCCOCCN(C)C(=O)CN(C)S(=O)(=O)c1ccc(cc1)-c1cnc(N)c(n1)C(=O)N2
inactive: NCI-H322M lung 40.4% | HOP-92 NSCLC 46.5% | NCI-H522 lung 23.5% | A549/ATCC NSCLC 11.9% | COLO 205 colon 19.9% | MDA-MB-231 breast 67.6% | SF-268 CNS 28.3% | SF-295 CNS 36.1% | UACC-257 melanoma 41.6%
active: NCI-H23 lung 6.92% | NCI-H226 lung -33.3% | HOP-62 NSCLC -6.9% | NCI-H460 lung -40.9% | 786-0 renal -40.3% | DU-145 prostate 7.84% | K-562 leukemia -39.5% | MALME-3M melanoma -85.3% | RXF 393 renal -0.929% | SF-539 CNS -50.7% | M14 melanoma 2.41%

COc1ccc(C/C(C)=C(\c2ccc(O)cc2)c2ccc(OCCN3CCCC3)cc2)cc1
inactive: NCI-H23 lung 105% | NCI-H226 lung 113% | NCI-H322M lung 99.2% | HOP-62 NSCLC 102% | NCI-H460 lung 113% | HOP-92 NSCLC 104% | NCI-H522 lung 97.5% | A549/ATCC NSCLC 98% | 786-0 renal 100% | COLO 205 colon 111% | DU-145 prostate 104% | K-562 leukemia 85.5% | MALME-3M melanoma 94.1% | MDA-MB-231 breast 104% | RXF 393 renal 136% | SF-268 CNS 107% | SF-295 CNS 102% | SF-539 CNS 99.9% | UACC-257 melanoma 99.1% | M14 melanoma 95.2%

CCOC(=O)C(=Cc1cccc(C#N)c1)C(=O)OCC
inactive: NCI-H23 lung 68.4% | NCI-H226 lung 38.1% | NCI-H322M lung 91% | HOP-62 NSCLC 115% | NCI-H460 lung 95.9% | HOP-92 NSCLC 63.2% | NCI-H522 lung 16.7% | A549/ATCC NSCLC 75.5% | 786-0 renal 86.4% | DU-145 prostate 48% | K-562 leukemia 22.7% | MALME-3M melanoma 49.9% | MDA-MB-231 breast 55.4% | RXF 393 renal 33.5% | SF-268 CNS 64.1% | SF-295 CNS 95.9% | SF-539 CNS 62.9% | UACC-257 melanoma 69.6% | M14 melanoma 62.3%

CCOC(=O)N1CCN(S(=O)(=O)c2oc(-c3ccc(Cl)cc3)nc2C#N)CC1
active: NCI-H522 lung -6.61% | K-562 leukemia 9.23%
inactive: NCI-H23 lung 75.9% | NCI-H226 lung 93.4% | NCI-H322M lung 99.3% | HOP-62 NSCLC 96% | NCI-H460 lung 103% | HOP-92 NSCLC 97.6% | A549/ATCC NSCLC 96.8% | 786-0 renal 92.7% | COLO 205 colon 47% | DU-145 prostate 103% | MALME-3M melanoma 79.8% | MDA-MB-231 breast 93.4% | RXF 393 renal 83.8% | SF-268 CNS 109% | SF-295 CNS 102% | SF-539 CNS 89% | UACC-257 melanoma 84.1% | M14 melanoma 75.4%

CCCCCCCCCCCCCCCCCCOc1ccccc1CC(=O)OCC[N+]1(C)CCOCC1
inactive: NCI-H23 lung 66.5% | NCI-H226 lung 49.8% | NCI-H322M lung 79.8% | HOP-62 NSCLC 55.6% | NCI-H460 lung 69.2% | HOP-92 NSCLC 44.2% | NCI-H522 lung 39.9% | A549/ATCC NSCLC 62.6% | 786-0 renal 68.3% | COLO 205 colon 65.6% | DU-145 prostate 70.8% | K-562 leukemia 58% | MALME-3M melanoma 67.2% | MDA-MB-231 breast 49.8% | SF-268 CNS 36.2% | SF-295 CNS 87.3% | SF-539 CNS 71.6% | UACC-257 melanoma 103% | M14 melanoma 69.9%
active: RXF 393 renal 1.62%

O=C(Cn1nnc2ccccc21)N/N=C/c1ccccc1F
inactive: NCI-H23 lung 105% | NCI-H226 lung 85.8% | NCI-H322M lung 93.6% | HOP-62 NSCLC 102% | NCI-H460 lung 104% | HOP-92 NSCLC 103% | NCI-H522 lung 84.9% | A549/ATCC NSCLC 89.2% | 786-0 renal 97.5% | COLO 205 colon 113% | DU-145 prostate 107% | K-562 leukemia 94.3% | MALME-3M melanoma 102% | MDA-MB-231 breast 91.1% | RXF 393 renal 101% | SF-268 CNS 93.9% | SF-295 CNS 111% | SF-539 CNS 102% | UACC-257 melanoma 93% | M14 melanoma 108%

NS(=O)(=O)c1ccc(N/C=C/C(=O)c2cc3ccccc3oc2=O)cc1
inactive: NCI-H23 lung 88% | NCI-H226 lung 86.9% | NCI-H322M lung 92.9% | HOP-62 NSCLC 84.7% | NCI-H460 lung 96.8% | HOP-92 NSCLC 76.1% | NCI-H522 lung 96.3% | A549/ATCC NSCLC 97.1% | 786-0 renal 96.1% | COLO 205 colon 102% | DU-145 prostate 109% | K-562 leukemia 94.8% | MALME-3M melanoma 85% | MDA-MB-231 breast 85.2% | RXF 393 renal 102% | SF-268 CNS 95.5% | SF-295 CNS 103% | SF-539 CNS 93% | UACC-257 melanoma 110% | M14 melanoma 89.5%

N=C(N)c1ccc(-c2ccc(-c3ccc(Cl)cc3)o2)o1
active: NCI-H460 lung -72.3% | NCI-H522 lung -2.55% | A549/ATCC NSCLC -64.6% | 786-0 renal 1.68% | COLO 205 colon -78.6% | DU-145 prostate -80.4% | K-562 leukemia -60% | MDA-MB-231 breast -60.2%
inactive: NCI-H23 lung 29% | NCI-H226 lung 82.7% | NCI-H322M lung 26.2% | HOP-62 NSCLC 52.4% | HOP-92 NSCLC 39.5% | MALME-3M melanoma 90.6% | RXF 393 renal 40.4% | SF-268 CNS 17.9% | SF-295 CNS 27.4% | SF-539 CNS 74.1% | UACC-257 melanoma 53.4% | M14 melanoma 19.7%

O=P(O)(O)OCC1OC(n2cnc3c(NCc4ccccc4)ncnc32)C(O)C1O (stereo unspecified)
inactive: NCI-H23 lung 17.8% | NCI-H226 lung 21.1% | NCI-H322M lung 33.6% | HOP-62 NSCLC 29.9% | NCI-H460 lung 94.3% | HOP-92 NSCLC 22.3% | A549/ATCC NSCLC 55.1% | 786-0 renal 21.3% | K-562 leukemia 60.8% | MALME-3M melanoma 80.9% | MDA-MB-231 breast 10.6% | SF-268 CNS 36.3% | SF-295 CNS 52.4% | UACC-257 melanoma 115% | M14 melanoma 29.4%
active: NCI-H522 lung 0.67% | DU-145 prostate -50.3% | RXF 393 renal -0.932% | SF-539 CNS 6.39%

COc1cc(-c2nc3occn3c2-c2ccnc(NCCCNS(=O)(=O)c3ccccc3)n2)ccc1F
inactive: NCI-H23 lung 45.6% | NCI-H226 lung 18.4% | NCI-H322M lung 78.3% | HOP-62 NSCLC 73.9% | NCI-H460 lung 47.8% | HOP-92 NSCLC 63.4% | NCI-H522 lung 26.6% | A549/ATCC NSCLC 38% | 786-0 renal 63.8% | COLO 205 colon 28.8% | DU-145 prostate 52.5% | K-562 leukemia 26.5% | MALME-3M melanoma 18.4% | MDA-MB-231 breast 45.1% | RXF 393 renal 48.6% | SF-268 CNS 52.8% | SF-295 CNS 46% | SF-539 CNS 78.8% | UACC-257 melanoma 41.4% | M14 melanoma 17.2%

N=C(N)c1ccc(-c2ccc(-c3ccc(F)cc3)s2)s1
inactive: NCI-H226 lung 90.4% | HOP-62 NSCLC 57% | HOP-92 NSCLC 28.5% | MALME-3M melanoma 76.9%
active: NCI-H23 lung -62.6% | NCI-H322M lung -29.7% | NCI-H460 lung -64.9% | NCI-H522 lung -72% | A549/ATCC NSCLC -65.8% | 786-0 renal -57.5% | DU-145 prostate -86.3% | K-562 leukemia -61.4% | MDA-MB-231 breast -54.4% | RXF 393 renal -69.1% | SF-268 CNS -19.5% | SF-295 CNS -76.4% | SF-539 CNS -29% | UACC-257 melanoma -50.2% | M14 melanoma -45.5%

COc1cc(/C=C2\C(=O)N(c3c(Cl)cccc3Cl)c3ccccc32)cc(OC)c1OCCCCCCn1c2ccccc2c(=O)c2ccccc21
inactive: NCI-H23 lung 103% | NCI-H226 lung 95.4% | NCI-H322M lung 95.7% | HOP-62 NSCLC 95.4% | NCI-H460 lung 110% | HOP-92 NSCLC 95.9% | NCI-H522 lung 87.3% | A549/ATCC NSCLC 109% | 786-0 renal 95.5% | COLO 205 colon 107% | DU-145 prostate 104% | K-562 leukemia 98.8% | MALME-3M melanoma 106% | MDA-MB-231 breast 100% | RXF 393 renal 106% | SF-268 CNS 87.6% | SF-295 CNS 99% | SF-539 CNS 93.8% | UACC-257 melanoma 111% | M14 melanoma 93.8%

O=C1NC(=O)c2c1c1c3ccccc3[nH]c1c1oc3ccc(F)cc3c21
inactive: NCI-H23 lung 61.9% | NCI-H226 lung 54% | NCI-H322M lung 50.7% | HOP-62 NSCLC 64.8% | NCI-H460 lung 52.9% | HOP-92 NSCLC 70.1% | NCI-H522 lung 50.4% | A549/ATCC NSCLC 86% | 786-0 renal 90.3% | COLO 205 colon 79.4% | DU-145 prostate 77.4% | K-562 leukemia 78.4% | MALME-3M melanoma 48.6% | MDA-MB-231 breast 77.9% | RXF 393 renal 69.1% | SF-268 CNS 79.5% | SF-295 CNS 71% | SF-539 CNS 64.3% | UACC-257 melanoma 95.1% | M14 melanoma 45.1%
